Source: PubChem BioAssay
Only some compounds are listed: those with a hit (about 11% of all), similar ones and a draw of the others.
L3MBTL1 inh = blocks human L3MBTL1 | Q9Y468 | 0.66% of 230,000 active | AlphaScreen L3MBTL1–H3K9me1 peptide binding | Potency, µM (doses to about 57.1 µM), for the others: top-dose activity, negative = inhibition, usual class: inhibitors; also: potency is read from the fitted curve at half-maximal effect; % is scaled to controls: 0 for no effect and ±100 for the full control effect; nearly all actives have a fitted effect of over 60% in size
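Read-out is AlphaScreen signal from streptavidin donor and nickel chelate acceptor beads (10 ug/mL final each) bridging L3MBTL1 (50 nM) and biotinylated K9-monomethylated H3(1-15) peptide (75 nM), after 30 min compound exposure at room temperature.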
HP1b chromo inh = inhibitors of HP1-beta chromodomain binding to methylated histone tails; AlphaScreen HP1-beta / biotin-H3K9me3 peptide binding; P83916; 0.56% of 390,000 active; Potency, µM (doses to about 114 µM), without a hit: top-dose activity change, negative = inhibition, hits mostly inhibitors; also: potency is read from the fitted curve at half-maximal effect; nearly all actives have a fitted effect of over 70% in size
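AlphaScreen: HP1-beta (50 nM) preformed 30 min with biotin-H3(1-18)K9me3 peptide (50 nM) in PBS pH 7.4, 0.01% Tween-20. Compound added for 30 min at RT, then streptavidin donor/nickel chelate acceptor beads (10 ug/mL) for 30 min.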
G9a block = G9a (human) methyltransferase inhibition. 8.8% of 350,000 active. Potency, µM (doses to about 102 µM), for inactives: at the top dose activity, negative = inhibition, actives largely listed as inhibitors. G9a H3K9 monomethylation, AlphaScreen, 2 h; also: potency is read from the fitted curve at half-maximal effect; % is scaled to controls: 0 for no effect and ±100 for the full control effect; nearly all actives have a fitted effect of over 75% in size
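Signal arises when biotinylated H3K9 peptide, once monomethylated, bridges streptavidin donor and antibody-captured acceptor beads. Enzyme at 20 nM was preincubated 15 min with test compounds; peptide 500 nM and SAM 20 uM then reacted for 2 h.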
PI5P4Ka inh = inhibitors of human PI5P4K alpha; P48426; PI5P4Kalpha enzyme, ADP-Glo luminescence, 60 min; active compounds read low; max response, %; 1.2% of 330,000 active; AID 652105; active = max response of -50% or lower; inconclusive = between -30% and -50%; inactive = -30% or higher; also: value at the top dose of about 77 µM; % is scaled to controls: 0 for no effect and ±100 for the full control effect
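qHTS, 1536-well: enzyme/substrate mix, compound by pin tool, 5 microM ATP final; RT 60 min; ADP-Glo reagents 1 (45 min) then 2 (30 min); luminescence.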
JMJD2A Tudor inh = JMJD2A Tudor domain (human) inhibition; 4.4% of 390,000 active; Potency, µM (titrated, usually from 114 µM), inactives show at the highest dose activity change, negative = inhibition, usual class: inhibitors; AID 504339; AlphaScreen JMJD2A-Tudor / H3K4me3 peptide binding; also: potency is read from the fitted curve at half-maximal effect; % is scaled to controls: 0 for no effect and ±100 for the full control effect; nearly all actives have a fitted effect of over 50% in size
Target sequence (O75164 whole entry, looked up, the tested form may be a part): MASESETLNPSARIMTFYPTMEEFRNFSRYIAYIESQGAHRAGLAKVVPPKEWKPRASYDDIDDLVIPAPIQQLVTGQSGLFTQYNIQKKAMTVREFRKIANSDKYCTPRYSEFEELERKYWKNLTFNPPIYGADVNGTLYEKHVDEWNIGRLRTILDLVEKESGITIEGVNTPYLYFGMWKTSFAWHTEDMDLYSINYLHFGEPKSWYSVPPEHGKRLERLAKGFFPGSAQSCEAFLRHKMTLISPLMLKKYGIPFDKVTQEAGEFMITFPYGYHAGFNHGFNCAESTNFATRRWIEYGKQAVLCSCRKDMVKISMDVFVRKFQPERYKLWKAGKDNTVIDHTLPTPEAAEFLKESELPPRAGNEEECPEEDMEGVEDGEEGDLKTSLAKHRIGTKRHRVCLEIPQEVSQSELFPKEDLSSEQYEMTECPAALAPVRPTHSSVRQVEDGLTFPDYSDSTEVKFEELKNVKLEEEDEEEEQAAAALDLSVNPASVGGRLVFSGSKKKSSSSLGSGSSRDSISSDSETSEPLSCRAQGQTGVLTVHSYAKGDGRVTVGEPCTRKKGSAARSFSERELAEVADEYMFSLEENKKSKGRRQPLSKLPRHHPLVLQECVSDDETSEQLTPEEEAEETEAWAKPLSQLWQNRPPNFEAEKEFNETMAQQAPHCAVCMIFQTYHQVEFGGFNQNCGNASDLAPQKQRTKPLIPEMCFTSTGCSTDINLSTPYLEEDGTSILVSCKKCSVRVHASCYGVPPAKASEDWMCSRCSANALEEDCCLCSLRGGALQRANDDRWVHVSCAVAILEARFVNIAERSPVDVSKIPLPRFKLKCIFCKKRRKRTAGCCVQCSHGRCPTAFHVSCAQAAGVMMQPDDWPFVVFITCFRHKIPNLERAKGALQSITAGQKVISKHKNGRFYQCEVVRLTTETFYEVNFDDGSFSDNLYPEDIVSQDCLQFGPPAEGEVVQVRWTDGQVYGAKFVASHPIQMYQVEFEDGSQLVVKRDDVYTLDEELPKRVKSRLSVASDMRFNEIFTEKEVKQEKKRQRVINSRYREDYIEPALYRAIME
BAZ2B block = inhibitors of human BAZ2B bromodomain. 4.4% of 360,000 active. Q9UIF8. AlphaScreen BAZ2B-H3K14Ac peptide displacement. AID 504333. Potency, µM (doses to about 114 µM), for the others: at the highest dose activity change, negative = inhibition, most hits filed as inhibitors; also: potency is read from the fitted curve at half-maximal effect; % is scaled to controls: 0 for no effect and ±100 for the full control effect; nearly all actives have a fitted effect of over 60% in size
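Protein-peptide AlphaScreen: BAZ2B 50 nM, b-H3K14Ac 50 nM, 1x PBS pH 7.4 + 0.01% Tween-20. Preincubation 30 min RT; cpd 30 min RT (top 110 uM); beads 20 min RT, light-protected.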
* marks the source's active call; other numbers are inactive results; ? = inconclusive; / = no result given; [ ] = another dose, or the depositor's remark. Unless noted, calls follow the shape of the dose curve; as a rule, active = well fitted inhibition curve with a large enough effect; inconclusive = small, poorly fitted or top-dose-only effect; inactive = no such curve, though single readings can be large or run the other way.

SMILES	L3MBTL1 inh	HP1b chromo inh	G9a block	PI5P4Ka inh	JMJD2A Tudor inh	BAZ2B block
COc1ccc(CC(=O)Nc2nccs2)cc1S(=O)(=O)N1CCOCC1	2%	17%	/	3	-2%	/
CC(=O)N1CCc2[nH]c3ccccc3c2C1	0%	0%	-38%	/	-10%	-36%
CN(C)CCNc1oc(COc2ccc(-c3ccccc3)cc2)nc1C#N	-4%	-16%	45µM*	/	?	?
COc1cc(C(=O)Nc2nc(C)c(Cc3ccc4c(c3)OCO4)s2)cc(OC)c1OC	-18%	?	4µM*	-14	?	-35%
O=C(CSc1ncc2c(n1)-c1ccccc1N(Cc1ccc(Cl)cc1)S2(=O)=O)c1ccccc1	/	71%	21%[59 µM]	/	-8%	-11%
O=C1SCCC1NS(=O)(=O)c1ccc([N+](=O)[O-])cc1 (stereo not drawn)	/	3%	50µM*	-26	-16%	?
OC(CNC1CCCCCC1)COc1cccc2ccccc12 (stereo not drawn)	/	-19%	45µM*	14	3.5µM*	?
Cc1ccc(-c2csc(-c3nc(-c4ccc(Br)s4)cs3)n2)cc1	/	23%	4%[59 µM]	/	-4%	10%
COc1cccc(Nc2ncc3nc(CCc4ccccc4)c(=O)n(Cc4cccs4)c3n2)c1	/	/	8%[0.501 µM]	/	/	/
COc1ccc(CNc2oc(COc3ccc(Cl)cc3)nc2C#N)cc1	-18%	?	?	32	?	?
O=C(CC(=O)Nc1ccccn1)Nc1ccccn1	2%	23%	27%	-2	-20%	2%
O=C(NCc1ccccc1Cl)c1ccccc1NC(=O)c1nsc2ccccc12	/	21%[57 µM]	1%[59 µM]	/	-9%	-1%
N#C/C(C(=O)Nc1ccc(Cl)cc1)=C(/S)Nc1ccccc1	/	?	1.6µM*	-87*	20µM*	20µM*
Cc1ccc(N2CC(NC(=O)/C=C\c3ccc4c(c3)OCO4)CC2=O)cc1C (stereo not drawn)	/	37%	-28%[59 µM]	/	-27%	-3%
CCOc1ccc(/C=N/NC(=O)CN2CCCCCCC2)cc1	/	?	7.9µM*	-4	20µM*	50µM*
CCn1c(=O)n(CC)c2cc(N3CCCC3)c(NC(=O)c3ccccc3C)cc21	/	-2%	50µM*	-4	?	?
COc1ccc(-n2c(COc3ccccc3)nnc2SCC(N)=O)cc1	-3%	48%	45µM*	0	-32%	-4%
Cc1ccc(-c2nnn(CC(=O)N(c3ccccc3)C(C(=O)NC3CCCC3)c3ccncc3)n2)o1 (stereo not drawn)	/	9%	12%	1	-11%	-7%
COc1cc(C(=O)NCC(c2ccco2)N2CCc3ccccc32)cc(OC)c1OC (stereo not drawn)	-21%	-26%	50µM*	-1	?	79µM*
COc1ccc(-c2cn(-c3ccccc3)c(=S)[nH]2)cc1OC	/	-6%	8.9µM*	-25	-33%	?
Cn1c(-c2cnn(-c3ccccc3)c2N)n[nH]c1=S	-11%	39%	28µM*	1	?	-10%
COc1ccccc1C(=O)OCc1cc(=O)n2nc(C3CC3)sc2n1	/	51%	13%[59 µM]	/	2%	1%
COc1ccc(C2=Nn3c(nnc3-c3ccccc3OC)SC2)cc1	/	/	/	/	-12%	/
CCCCN(CC)CCCNC(=O)c1sc2nc3n(c(=O)c2c1C)CCCCC3	/	28%	8.9µM*	/	-8%	-4%
CCn1cc(C(=O)OCC(=O)Nc2cc(Cl)ccc2OC)c(=O)c2ccc(C)nc21	/	26%	-3%[59 µM]	/	-10%	-2%
SMILES	L3MBTL1 inh	HP1b chromo inh	G9a block	PI5P4Ka inh	JMJD2A Tudor inh	BAZ2B block
Cc1ccc[n+](CC(=O)Nc2c(Cl)cc(Cl)cc2Cl)c1	5%	7%	0%	-7	-13%	-5%
COc1ccc(-n2nc(C(=O)Nc3cc(C)ccn3)c3c4ccccc4n(C)c3c2=O)cc1Cl	/	23%	-28%[59 µM]	/	-9%	/
Cc1ccc(N(C)S(=O)(=O)c2ccc3[nH]c(=O)ccc3c2)cc1	/	33%	-2%[59 µM]	/	-8%	-1%
COC(=O)c1cc(NC(=O)CN(c2ccccc2)S(=O)(=O)N(C)C)ccc1Cl	/	34%	-2%[59 µM]	/	-8%	0%
COc1ccc(N(C)S(=O)(=O)c2ccc3c(c2)n(C)c(=O)c(=O)n3C)cc1	/	31%	10%[59 µM]	/	-1%	/
CCOc1ccccc1NC(=O)C(C)n1nnc2sc3c(c2c1=O)CCCC3 (stereo not drawn)	/	59%	26%[59 µM]	/	-29%	3%
O=S(=O)(c1ccccc1)c1nc(-c2cccs2)oc1NCC1CCCO1 (stereo not drawn)	-4%	24%	32µM*	-13	?	-5%
CCn1nc(C)c2c(-c3ccccc3)cc(=O)n(C(C)C(=O)Nc3ccc(OC)c(OC)c3)c21 (stereo not drawn)	/	4%	10%[59 µM]	/	-19%	-21%
O=C1CCCC/C1=C\Nc1ccc(O)cc1	?	17%	0.89µM*	/	-24%	0%
OB(O)c1cc2ccccc2s1	/	45%	/	/	-17%	/
COC(=O)C1=C(C(=O)OC)C2(OC1c1ccccc1C)C(=O)c1ccccc1C2=O (stereo not drawn)	?	17%	14µM*	6	-13%	5%
Cc1ccccc1C(=O)NNC(=S)NC(=O)c1ccccc1	10%	-7%	4µM*	-12	-27%	11%
O=S(=O)(c1cccc2cccnc12)N1CCCCC1	/	17%	/	-5	-5%	0%
Cc1ccc(-c2csc(NC(=O)/C=C/c3ccco3)c2C(=O)O)cc1	?	26%	/	-71*	?	79µM*
